Assay results as given in PubChem BioAssay.
Activity calls are given as the source filed them.

What was measured:
[1] = system: PRMT1 (protein arginine N-methyltransferase 1); test: PRMT1 binders on small-molecule microarrays, primary screen, biochemical, small-molecule microarray, 635 nm fluorescence (AID 1088); details: small-molecule microarray binding, higher = more signal;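 further: binding of Prmt1 protein to compounds spotted on small-molecule microarray slides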
[2] = yeast growth modulation, basal conditions, primary screen, YJM789 clinical isolate, OD600, 24 h (AID 1089);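 further: growth of clinical yeast isolate S. cerevisiae YJM 789 seeded 1000 cells per well; test concentration not given here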; details: S. cerevisiae YJM789 growth, higher = more signal, called active from +8 up or from −8 down
[3] = fission yeast growth modulation, primary screen, strain 972, OD600, 24 h, no modulator (AID 1090);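 further: basal condition with compound alone and no growth modifier present; test concentration not given here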; details: S. pombe 972 growth, higher = more signal, called active from +8 up or from −8 down
[4] = S. cerevisiae growth modulation with rapamycin, primary screen, strain BY4716, OD600, 96 h (AID 1091); details: higher = more signal, called active from +8 up or from −8 down; further: test concentration not given here
[5] = molecular target: Torsin-1A-interacting protein 2 (Homo sapiens) (UniProt Q8NFQ8); test: LULL1 binders on small-molecule microarray, primary screen, cell lysate, human LULL1 lysate, 635/667 nm fluorescence (AID 1092); details: hLULL1 lysate binding, 635 nm fluorescence, higher = more signal;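 further: probe is lysate of COS7 cells overexpressing human LULL1; score merges per-feature 667 nm fluorescence with signal-to-noise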
[6] = E. coli growth modulation, two-sided OD650, primary screen, E. coli filamentation project, strain DRC41, 24 h (AID 1093); details: OD650, 24 h, higher = more signal, called active from +8 up or from −8 down;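 further: MC1000 strain lacking acrAB efflux and sulA so SOS filamentation is blocked; test concentration not given here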
[7] = small-molecule microarray binders of probe aLefty2, primary screen, biochemical, biotinylated probe, 635/667 nm fluorescence (AID 1094); details: higher = more signal;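 further: score merges spot fluorescence near 667 nm with spot signal-to-noise ratio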
[8] = system: Noggin (protein binding on small-molecule microarray); test: Noggin binders on small-molecule microarray, primary screen, biochemical, 635/667 nm fluorescence (AID 1095); details: 635 nm fluorescence, higher = more signal;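 further: score merges 667 nm feature fluorescence with signal to noise over triplicate slides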
[9] = molecular target: Neurogenic locus notch homolog protein 3 (Homo sapiens) (UniProt Q9UM47); test: NOTCH3 binders on small-molecule microarray, primary screen, biochemical, 635/667 nm fluorescence (AID 1096); details: NOTCH3 binding, 635 nm fluorescence, higher = more signal
[10] = small-molecule microarray binders of probe aEGFR, primary screen, biochemical, biotinylated probe, 635/667 nm fluorescence (AID 1097); details: higher = more signal;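 further: probe is a biotinylated anti-EGFR antibody binding compounds printed on slides; score combines fluorescence near 667 nm and signal to noise of each spot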

Sequence of Neurogenic locus notch homolog protein 3 (Homo sapiens) (Q9UM47 whole entry, looked up): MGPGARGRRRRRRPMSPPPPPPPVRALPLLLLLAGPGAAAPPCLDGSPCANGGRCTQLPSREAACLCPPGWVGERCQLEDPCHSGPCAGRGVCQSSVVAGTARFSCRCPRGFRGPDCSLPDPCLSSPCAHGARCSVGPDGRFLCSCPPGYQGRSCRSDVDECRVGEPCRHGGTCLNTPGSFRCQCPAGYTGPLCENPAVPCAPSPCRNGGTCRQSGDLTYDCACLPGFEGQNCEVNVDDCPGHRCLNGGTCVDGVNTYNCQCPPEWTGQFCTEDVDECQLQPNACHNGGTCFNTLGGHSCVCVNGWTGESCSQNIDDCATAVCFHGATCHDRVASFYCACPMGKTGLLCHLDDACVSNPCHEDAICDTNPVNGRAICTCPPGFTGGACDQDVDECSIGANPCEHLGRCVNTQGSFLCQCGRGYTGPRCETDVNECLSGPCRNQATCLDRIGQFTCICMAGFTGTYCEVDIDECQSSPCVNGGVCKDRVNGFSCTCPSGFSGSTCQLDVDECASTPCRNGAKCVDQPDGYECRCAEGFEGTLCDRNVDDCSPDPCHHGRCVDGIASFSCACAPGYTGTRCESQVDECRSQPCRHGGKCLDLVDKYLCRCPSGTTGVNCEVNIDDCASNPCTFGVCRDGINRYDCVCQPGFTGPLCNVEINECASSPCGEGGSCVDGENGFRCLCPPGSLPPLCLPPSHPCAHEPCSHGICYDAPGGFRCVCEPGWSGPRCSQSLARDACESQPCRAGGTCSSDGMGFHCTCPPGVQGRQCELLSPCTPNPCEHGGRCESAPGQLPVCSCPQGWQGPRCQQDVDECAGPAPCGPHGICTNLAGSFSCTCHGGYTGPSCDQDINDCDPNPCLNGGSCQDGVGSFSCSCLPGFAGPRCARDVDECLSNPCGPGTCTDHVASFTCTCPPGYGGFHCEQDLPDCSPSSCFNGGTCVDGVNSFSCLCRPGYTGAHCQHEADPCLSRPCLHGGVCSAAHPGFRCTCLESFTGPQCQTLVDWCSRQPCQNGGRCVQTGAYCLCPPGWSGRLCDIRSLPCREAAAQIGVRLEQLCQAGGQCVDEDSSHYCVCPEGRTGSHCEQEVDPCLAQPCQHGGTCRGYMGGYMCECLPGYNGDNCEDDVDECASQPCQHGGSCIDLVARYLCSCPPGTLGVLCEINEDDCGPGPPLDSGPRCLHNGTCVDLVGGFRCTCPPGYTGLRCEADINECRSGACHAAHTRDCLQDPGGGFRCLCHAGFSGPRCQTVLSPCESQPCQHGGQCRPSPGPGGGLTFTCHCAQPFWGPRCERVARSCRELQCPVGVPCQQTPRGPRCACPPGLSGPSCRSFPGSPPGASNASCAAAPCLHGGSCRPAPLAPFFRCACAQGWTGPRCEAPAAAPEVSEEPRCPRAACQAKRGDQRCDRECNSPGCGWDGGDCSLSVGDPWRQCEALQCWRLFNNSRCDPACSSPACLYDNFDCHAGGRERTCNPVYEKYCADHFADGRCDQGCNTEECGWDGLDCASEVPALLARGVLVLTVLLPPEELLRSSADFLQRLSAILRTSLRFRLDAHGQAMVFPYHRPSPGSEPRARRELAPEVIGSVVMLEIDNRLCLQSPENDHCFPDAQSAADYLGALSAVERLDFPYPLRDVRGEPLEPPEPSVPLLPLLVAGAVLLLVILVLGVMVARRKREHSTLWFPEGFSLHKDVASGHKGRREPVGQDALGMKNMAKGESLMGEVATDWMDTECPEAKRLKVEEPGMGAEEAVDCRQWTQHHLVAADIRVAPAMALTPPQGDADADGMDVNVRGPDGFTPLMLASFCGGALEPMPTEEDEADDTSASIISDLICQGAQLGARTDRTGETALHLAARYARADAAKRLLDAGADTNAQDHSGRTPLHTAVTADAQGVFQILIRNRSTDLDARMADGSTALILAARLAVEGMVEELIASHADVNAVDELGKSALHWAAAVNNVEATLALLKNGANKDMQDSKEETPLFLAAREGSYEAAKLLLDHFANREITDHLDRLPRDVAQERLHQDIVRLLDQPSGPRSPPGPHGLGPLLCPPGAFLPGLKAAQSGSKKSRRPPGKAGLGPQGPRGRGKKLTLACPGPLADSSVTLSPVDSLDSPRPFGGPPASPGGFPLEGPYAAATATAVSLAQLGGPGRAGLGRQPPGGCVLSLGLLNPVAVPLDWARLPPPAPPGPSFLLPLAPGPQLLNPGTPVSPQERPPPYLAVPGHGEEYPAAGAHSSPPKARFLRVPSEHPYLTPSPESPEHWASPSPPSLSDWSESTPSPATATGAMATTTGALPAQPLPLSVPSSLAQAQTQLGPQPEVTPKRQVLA
Sequence of Torsin-1A-interacting protein 2 (Homo sapiens) (Q8NFQ8 whole entry, looked up): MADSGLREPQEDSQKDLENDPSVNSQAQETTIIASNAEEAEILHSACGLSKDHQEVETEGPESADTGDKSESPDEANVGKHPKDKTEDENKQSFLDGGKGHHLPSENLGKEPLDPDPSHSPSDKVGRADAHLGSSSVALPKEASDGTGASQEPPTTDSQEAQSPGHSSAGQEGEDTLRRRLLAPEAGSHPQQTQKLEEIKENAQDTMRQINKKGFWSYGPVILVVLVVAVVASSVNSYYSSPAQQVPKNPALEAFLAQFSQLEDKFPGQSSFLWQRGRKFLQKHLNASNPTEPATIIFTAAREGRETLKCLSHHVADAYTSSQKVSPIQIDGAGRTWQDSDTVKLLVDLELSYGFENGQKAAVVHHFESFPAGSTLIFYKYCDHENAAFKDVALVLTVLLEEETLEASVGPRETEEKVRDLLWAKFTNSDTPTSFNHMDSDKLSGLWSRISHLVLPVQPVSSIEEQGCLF

Structure (SMILES)	composite z-score [1]	z-score [2]	z-score [3]	z-score [4]	composite z-score [5]	z-score [6]	composite z-score [7]	composite z-score [8]	composite z-score [9]	composite z-score [10]
O=C1N(CCS(=O)(=O)c2ccccc2)c2ccccc2[C@H]2OC(c3ccc(OCCCO)cc3)=N[C@@]12CCS(=O)(=O)c1ccccc1	1.55	2.95 (inactive)	2.54 (inactive)	7.94 (inactive)	3.1	0.8 (inactive)	0.856	1.08	1.07	0.723
[N-]=[N+]=NCc1ccccc1[C@H]1OC(c2ccc(OCCCO)cc2)=N[C@@]1(Cc1ccccc1N=[N+]=[N-])C(=O)NCCN1CCOCC1	1.54	0.0051 (inactive)	-13.9 (active)	0.355 (inactive)	3.43	0.72 (inactive)	0.328	0.476	1.02	-0.0205
CN1C(=O)C2C=CC(C(O)c3cccc4ccccc34)N(NC(=O)OC(C)(C)C)C2C1=O (stereo not given)	1.25	-1.04 (inactive)	-0.397 (inactive)	-0.0612 (inactive)	2.63	-0.094 (inactive)	0.712	-0.773	1.02	0.37
COC(=O)C(CC#Cc1ccc2c(c1)[C@]1(C(=O)N2)[C@H](C(=O)N2CCc3cc(OC)c(OC)cc3C2)[C@H]2C(=O)O[C@H](c3ccccc3)[C@H](c3ccccc3)N2[C@@H]1c1ccc(O)cc1)C(=O)OC	1.48	2.78 (inactive)	0.355 (inactive)	2.62 (inactive)	2.83	2.04 (inactive)	0.157	1.88	1.09	0.404
C[N+](C)(C)CCCCCCNC(=O)[C@H]1C[C@H]2C(=O)N3CCC[C@H]3C(=O)N2[C@H]1c1cccc(OCCO)c1	1.3	-0.811 (inactive)	-0.486 (inactive)	0.0309 (inactive)	3.24	-0.64 (inactive)	0.05	0.666	1.08	0.153
COC(=O)[C@H]1N=C(c2ccc(OCCCO)cc2)O[C@H]1c1ccccc1CN=[N+]=[N-]	0.943	-0.363 (inactive)	-0.225 (inactive)	0.444 (inactive)	1.84	0.887 (inactive)	0.992	-0.0277	0.27	-0.131
Cc1ccc(S[C@]2(C(=O)NCc3ccccc3)CC(=O)N(C3Cc4ccccc4C3)[C@@H]2c2ccc(CO)cc2I)cc1	1.19	-2.5 (inactive)	-1.73 (inactive)	0.199 (inactive)	2.11	3.17 (inactive)	-0.165	-0.508	-0.288	-0.135
O=C1NC(=O)C2C1C=CC(C(O)CCc1ccccc1)N2Nc1ccccn1 (stereo not given)	0.509	-0.974 (inactive)	1.51 (inactive)	-0.312 (inactive)	1.51	-0.581 (inactive)	-0.0719	0.103	0.312	-0.0659
C[C@]12C(=O)N(CCCO)[C@@H]3C(=O)N(c4ccc(Cl)cc4)CC=CC31O[C@@H]1/C=C\CCCOC(=O)C12 (stereo not given in full)	0.868	-1.65 (inactive)	-1.51 (inactive)	-0.488 (inactive)	3.16	-0.298 (inactive)	-0.262	-0.441	-0.123	-0.261
C[C@@]1([C@@H](NC(=O)c2cccs2)c2ccc(-c3ccccc3)cc2)C[C@H]1C1CCCCC1	-1.61	1.53 (inactive)	-0.584 (inactive)	-0.578 (inactive)	2.95	-0.474 (inactive)	-0.288	-0.786	-1.31	-0.239
Cc1cc(C)c(C(O)C2C=CC3C(=O)N(c4ccccc4)C(=O)C3N2Nc2ccccc2)c(C)c1 (stereo not given)	1.56	0.839 (inactive)	0.483 (inactive)	0.0441 (inactive)	3.47	-1.02 (inactive)	0.506	0.0982	1.05	0.178
O=C1NC(=O)C2C1C=CC(C(O)c1ccc(-c3ccccc3)s1)N2Nc1ccccn1 (stereo not given)	0.189	-0.3 (inactive)	1.01 (inactive)	0.499 (inactive)	1.76	0.0076 (inactive)	0.129	-0.0414	0.418	-0.0085
Cc1ccc(S[C@]2(C(=O)NCC(C)C)CC(=O)N(C3CCCCC3)[C@@H]2c2ccc(CO)cc2I)cc1	1.56	-0.525 (inactive)	0.293 (inactive)	-0.0866 (inactive)	2.59	0.12 (inactive)	0.11	0.165	1	-0.276
C=CCOc1ccc([C@@H]2CC=C(C(=O)OCC)[C@H](c3cccc(Br)c3)N2S(=O)(=O)c2ccc(C)cc2)cc1	-0.227	-2.1 (inactive)	-0.493 (inactive)	0.196 (inactive)	0.652	-0.372 (inactive)	0.049	-0.351	-0.32	-0.0456
COc1cc(C(O)C2C=CC3C(=O)NC(=O)C3N2Nc2ccc(Cl)cc2Cl)cc(OC)c1OC (stereo not given)	1.18	-12.3 (active)	-1.57 (inactive)	0.27 (inactive)	3.27	-0.66 (inactive)	0.162	0.049	1.09	0.114
CCOC(=O)C[C@H]1[C@H](OC(=O)c2ccc(C(=O)c3ccccc3)cc2)[C@@H](NC(=O)C2CCCCC2)c2cc(OCCCO)ccc2N1C(=O)Cc1ccc(OC)cc1	0.623	-0.989 (inactive)	0.0425 (inactive)	-0.0492 (inactive)	0.603	0.332 (inactive)	0.0044	0.544	0.88	0.0408
COCCOC(=O)N1C(=O)[C@@]2(c3cc(C#CCCO)ccc31)[C@H](C(=O)NC[C@H](O)c1ccccc1)[C@H]1C(=O)O[C@H](c3ccccc3)[C@H](c3ccccc3)N1[C@@H]2c1ccccc1OCCO	1.53	1.06 (inactive)	0.578 (inactive)	2.4 (inactive)	2.62	0.636 (inactive)	-0.0437	1.42	1.07	0.13
COc1ccc(C(=O)Nc2ccc(CN3C(=O)[C@]4(O[C@H](CCn5cc([C@H](O)c6ccccc6)nn5)[C@@H]([Si](C)(C)c5ccc(OC)cc5)[C@@H]4C)c4ccccc43)cc2)cc1	0.466	-0.0933 (inactive)	-0.262 (inactive)	1.61 (inactive)	0.658	-0.615 (inactive)	0.101	0.341	-0.047	-0.169
O=C1CSC(c2cccc([N+](=O)[O-])c2)N1c1ccccc1 (stereo not given)	0.0447	-0.0876 (inactive)	0.616 (inactive)	1.09 (inactive)	0.517	0.666 (inactive)	-0.0163	0.36	0.201	0.0093
COc1ccc([Si](C)(C)[C@@H]2[C@@H](CC(=O)N(CCO)Cc3ccccc3)O[C@]3(C(=O)N(Cc4ccc(N5CCOC5=O)cc4)c4ccccc43)[C@H]2C)cc1	1.44	-0.677 (inactive)	0.303 (inactive)	2.92 (inactive)	2.13	-0.249 (inactive)	-0.0887	0.806	0.643	-0.0343
CC(C)(C)N1CC=CC23O[C@@H]4C=CCCOC(=O)C4[C@H]2C(=O)N(CCCO)[C@@H]3C1=O (stereo not given in full)	-1.49	0.0588 (inactive)	-0.37 (inactive)	-0.199 (inactive)	-1.09	1.04 (inactive)	-0.195	-0.399	-1.7	-0.268
C=CCOC(=O)[C@H]1[C@@H]2C(=O)O[C@@H](c3ccccc3)[C@@H](c3ccccc3)N2[C@@H](c2ccc(OCCOC(=O)[C@H]3C[C@H]4C(=O)N[C@@H](CCCCN(C)C)C(=O)N4[C@H]3c3ccc(O)cc3)cc2)[C@]12C(=O)Nc1ccccc12	1.54	-0.0535 (inactive)	-1.03 (inactive)	-0.713 (inactive)	2.49	-0.296 (inactive)	0.155	1.83	1.06	0.0088
NC(=O)[C@@H]1[C@H]2C(=O)O[C@H](c3ccccc3)[C@H](c3ccccc3)N2[C@H](c2ccccc2OCCO)[C@@]12C(=O)Nc1ccc(C#CCCO)cc12	-0.155	0.566 (inactive)	-0.145 (inactive)	2.38 (inactive)	0.417	0.973 (inactive)	-0.143	-0.209	-0.196	-0.131
CC(C)(C)OC(=O)CC[C@@]1(C(=O)N2CCCCC2)N=C(c2ccc(OCCCO)cc2)O[C@@H]1c1ccccc1CN=[N+]=[N-]	1.54	-0.492 (inactive)	-0.689 (inactive)	-0.0683 (inactive)	3.66	0.308 (inactive)	0.208	0.39	1.05	0.0026
COc1cc2c(cc1OC)CN(C(=O)[C@@H]1[C@H]3C(=O)O[C@H](c4ccccc4)[C@H](c4ccccc4)N3[C@H](c3ccc(O)cc3)[C@@]13C(=O)Nc1ccc(C#CCNC(N)=O)cc13)CC2	0.666	1.1 (inactive)	1.27 (inactive)	1.48 (inactive)	1.22	0.364 (inactive)	0.0835	1.03	0.802	-0.0455
CCOC(=O)C1=CCC(c2cccc(Cl)c2)O1 (stereo not given)	0.487	-2.79 (inactive)	-0.615 (inactive)	3.33 (inactive)	0.744	0.558 (inactive)	-0.0831	-0.0785	0.186	-0.0953
COc1ccccc1CN1C(=O)c2ccccc2[C@@H](C(=O)NCC(C)C)[C@@H]1c1ccc(CO)cc1	-0.106	0.444 (inactive)	-0.288 (inactive)	0.125 (inactive)	2.18	0.0616 (inactive)	-0.0042	-0.081	-0.222	-0.0398
COCCCNC(=O)[C@@]1(Cc2ccccc2I)c2ccccc2C(=O)N(Cc2ccccc2Cl)[C@H]1c1ccc(CO)cc1	0.34	-2.1 (inactive)	-0.477 (inactive)	-0.905 (inactive)	2.37	-0.162 (inactive)	0.0842	0.323	0.344	-0.0429
